Compound activity from PubChem BioAssay.
DT40 TDP1 CPT – qHTS for Inhibitors of human tyrosyl-DNA phosphodiesterase 1 (TDP1): qHTS in cells in presence of CPT. chicken DT40 Tdp1-/-;hTDP1 cells + 20 nM CPT, ATP luminescence, 48 h. Potency, µM (doses to about 46.2 µM), without a hit: top-dose activity change, negative = growth inhibition, most hits filed as inhibitors. actives 12% (n = 420,000); also: potency is read from the fitted curve at half-maximal effect; % is scaled to controls: 0 for no effect and ±100 for the full control effect; nearly all actives have a fitted effect of over 55% in size
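Cell growth measured by CellTiter-Glo luminescence after a minimum 48 h, 37 C compound exposure with 20 nM CPT in Tdp1-knockout DT40 cells stably expressing hTDP1, seeded 400/well; qHTS titration format.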
TDP1 cell noCPT – qHTS for Inhibitors of human tyrosyl-DNA phosphodiesterase 1 (TDP1): qHTS in cells in absence of CPT; DT40 Tdp1-/- hTDP1 cells, no CPT, ATP luminescence, 48 h; Potency, µM (highest dose often 46.2 µM), for the others: at the top dose activity change, negative = growth inhibition, hits mostly inhibitors; actives 15% (n = 420,000); also: potency is read from the fitted curve at half-maximal effect; % is scaled to controls: 0 for no effect and ±100 for the full control effect; nearly all actives have a fitted effect of over 55% in size
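Camptothecin absent (DMSO only). Human TDP1-complemented DT40 knockout cells, 400 cells/well, 37 °C for minimum 48 hr; ATP measured via CellTiter-Glo, 30 min dark incubation, luminescence.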
miR-21 act – qHTS Assay for Modulators of miRNAs and/orActivators of miR-21. 340,000 tested, under 10 active. Potency, µM (series often up to 38.3 µM), without a hit: at the top dose activity change, positive = activation, hits mostly activators. HeLa miR-21 FLuc reporter, luciferase, 48 h;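 also: % of control where 0% means no effect; miR-21 action dims this reporter so a rising signal means less miR-21 action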
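Compounds were titrated across several concentrations (up to approximately 40 uM) and incubated 48 hours with HeLa miR-21-FLuc reporter cells (miR-21 target sequence downstream of FLuc, endogenous miR-21). Readout was firefly luciferase luminescence after lytic detection reagent.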
uPA surface inh – qHTS for Inhibitors of Cell Surface uPA Generation | cell surface uPA generation assay, qHTS | Potency, µM (highest dose often 38.3 µM), inactives show at the highest dose activity change, negative = inhibition, usual class: inhibitors | actives 0.31% (n = 330,000) | AID 540303, 2011; active = well fitted inhibition curve with a large enough effect; inconclusive = small, poorly fitted or top-dose-only effect; inactive = no such curve, though single readings can be large or run the other way; tested in mouse RAW 264.7 cells; also: potency is read from the fitted curve at half-maximal effect; % is scaled to controls: 0 for no effect and ±100 for the full control effect; nearly all actives have a fitted effect of over 55% in size
TDP1 block – qHTS Assay for Inhibitors of Tyrosyl-DNA Phosphodiesterase (TDP1) | actives 0.28% (n = 350,000) | Tyrosyl-DNA phosphodiesterase 1 (Homo sapiens), Q9NUW8 | recombinant TDP1, AlphaScreen DNA substrate cleavage | Potency, µM (top dose mostly 130 µM), for inactives: at the highest dose activity change, negative = inhibition, actives largely listed as inhibitors; also: potency is read from the fitted curve at half-maximal effect; % is scaled to controls: 0 for no effect and ±100 for the full control effect; nearly all actives have a fitted effect of over 40% in size
Target sequence (Q9NUW8 whole entry, looked up): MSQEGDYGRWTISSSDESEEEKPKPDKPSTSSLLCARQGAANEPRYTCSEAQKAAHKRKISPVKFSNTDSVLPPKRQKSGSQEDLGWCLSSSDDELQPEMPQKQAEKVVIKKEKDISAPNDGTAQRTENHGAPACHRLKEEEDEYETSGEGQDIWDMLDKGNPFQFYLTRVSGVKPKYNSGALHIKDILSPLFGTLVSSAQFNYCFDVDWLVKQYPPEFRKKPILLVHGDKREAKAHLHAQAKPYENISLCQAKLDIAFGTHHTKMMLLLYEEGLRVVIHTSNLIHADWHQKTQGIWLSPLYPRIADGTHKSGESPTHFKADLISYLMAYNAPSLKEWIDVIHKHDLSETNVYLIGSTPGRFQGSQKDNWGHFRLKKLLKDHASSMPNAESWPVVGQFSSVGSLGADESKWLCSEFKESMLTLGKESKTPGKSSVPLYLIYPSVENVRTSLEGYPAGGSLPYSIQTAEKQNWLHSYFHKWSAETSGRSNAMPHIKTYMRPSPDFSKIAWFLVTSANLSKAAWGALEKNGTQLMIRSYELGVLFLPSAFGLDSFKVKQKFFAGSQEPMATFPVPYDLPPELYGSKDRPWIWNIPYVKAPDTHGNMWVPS
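Steps: enzyme plus compound, 15 min RT; add biotin/phosphotyrosine-FITC oligonucleotide (15 nM final), react 5 min; add donor/acceptor beads (10 ug/ml final), 10 min; read AlphaScreen. Tdp1 at 1 nM final.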
* = called active by the depositor; ? = inconclusive; . = not tested or not shown; [ ] = dose if it differs, or a comment. A selection: hits, their analogues and other compounds. The true share with any hit is near 16%. Unless noted, calls follow the shape of the dose curve; as a rule, active = well fitted curve in the direction sought with a large enough effect; inconclusive = small, poorly fitted or top-dose-only effect, or another doubt; inactive = no such curve, though single readings can be large; an effect the other way counts as inactive or inconclusive.

SMILES	DT40 TDP1 CPT	TDP1 cell noCPT	miR-21 act	uPA surface inh	TDP1 block
CC1C(=O)CC(c2ccccc2)N(C)C1c1ccccc1 (stereo not drawn)	?	-27%	-3%	-26%	-1%
Cc1ccc(OCC(=O)NCC2(N3CCOCC3)CCCCC2)cc1C	21µM*	16µM*	?	.	-2%
Cc1ccc(S(=O)(=O)N2CCOCC2)cc1C(=O)OCC(=O)NCCc1ccccc1	?	?	.	1%	-1%
Cc1cccn2c(CN(C)C3CCOC3)c(C(=O)N3CCCCC3)nc12 (stereo not drawn)	-10%	2%	0%	1%	7%
CC(C)(C)c1cc(NC(=O)C2(C)CCN2C(=O)C2(c3ccccc3)CC2)no1 (stereo not drawn)	?	21µM*	.	.	.
COc1ccc(CNc2ncncc2-c2ccccc2CN(C)C)c(OC)c1	-22%	-23%	.	.	15%[56.1 µM]
O=C(COC(=O)c1cccc(S(=O)(=O)N2CCN(c3ccccc3)CC2)c1)NCc1ccco1	-13%	-16%	1%	-3%	79µM*
O=C(CC1C(=O)OCC2CCCCN21)Nc1ccccc1C(F)(F)F (stereo not drawn)	2%	-14%	-2%	2%	.
CCOC(=O)C(NC(=O)c1cccc(Cl)c1)(OCc1ccc(F)cc1)C(F)(F)F (stereo not drawn)	?	?	5%	-13%	5%
COC(=O)C1=C(C)N(Cc2ccccc2)C(=NCc2cccc(C(F)(F)F)c2)N[C@H]1c1cccc(F)c1	6.5µM*	6.5µM*	?	?	.
CC(/C=C/c1ccccc1)=N\NC(=S)NC(C)C	10µM*	10µM*	-52%	3%	2%
CCOC(=O)C1CCCN(C(=O)c2ccc3c(c2)N(C)C(=O)/C(=C/c2ccccc2Cl)S3)C1 (stereo not drawn)	?	18µM*	11%	-9%	4%
O=C(NCCn1cc(SCc2ccc(F)cc2)c2ccccc21)c1ccccc1F	?	16µM*	3%	?	-1%
O=C(Nc1ccccc1)C1=C(O)CC(c2ccc(Cl)cc2)N2CCN=C12 (stereo not drawn)	?	18µM*	-14%	-5%	2%
O=C(NC(O)C(=O)c1ccccc1)c1ccccn1 (stereo not drawn)	23µM*	?	0%	-6%	2%
Nc1nc(C(=O)N2CCOCC2)nn1S(=O)(=O)c1ccc(Cl)cc1	?	?	-5%	0%	2%
Cc1ccnc(NC(=O)CN(C)S(=O)(=O)c2cccc3nsnc23)c1	?	7.3µM*	2%	4%	3%
O=C(N1CCN(c2ccccc2F)CC1)C1(c2cccs2)CCOCC1	?	18µM*	-8%	11%	-1%
NS(=O)(=O)c1ccc(NC(=O)CSc2nnc(C3CC3)n2C2CC2)cc1	3%	6%	.	8%	-3%[56.1 µM]
Cc1cc(N2CCOCC2)nc2ccc(NC(=S)NCCC(C)C)cc12	18µM*	21µM*	-1%	-8%	.
O=C(Nc1cccc(S(=O)(=O)NC2=NCCC2)c1)c1cn(-c2ccccc2)nc1-c1ccc(F)cc1	3.7µM*	2.6µM*	.	?	2%
CCN(CC)S(=O)(=O)c1ccc(F)cc1	2%	-6%	-3%	8%	2%
c1ccc(C(c2ccccc2)c2noc(CN3CCN(C4CCCC4)CC3)n2)cc1	?	21µM*	-1%	-24%	0%
O=C(NC1CCN(Cc2ccccc2)CC1)c1ccccc1	-4%	-3%	-5%	9%	.
OCCC1CN(Cc2cnc(-c3ccccc3)s2)CCN1Cc1ccccc1 (stereo not drawn)	0%	?	11%	1%	.
SMILES	DT40 TDP1 CPT	TDP1 cell noCPT	miR-21 act	uPA surface inh	TDP1 block
O=C(N/N=C/c1ccccc1F)c1ccccc1OCc1ccccc1	?	21µM*	-8%	-3%	.
COC(=O)c1ccccc1NC(=O)CCCn1c(C)c2cnn(-c3ccccc3)c(=O)c2c1C	-21%	-17%	-1%	.	-3%
CN(Cc1ccccc1)N=Nc1ccccc1	-30%	?	.	.	.
Cc1nn(Cc2ccccc2Cl)c(Cl)c1C(=O)NCCc1ccccc1	?	?	-80%	-4%	3%
O=C(NC(Cc1c[nH]c2ccccc12)c1nnc2n1CCCCC2)c1ccc(Cl)cc1 (stereo not drawn)	?	?	-12%	.	2%
CC(C)CCc1noc(CN2CCN(CC(=O)NC(C)C)CC2)n1	26µM*	26µM*	4%	-1%	.
CCc1ccc(NC(=O)Cn2c(SC)nc3ccccc32)cc1	?	?	-1%	9%	7%
CCSc1nc(O)cc(=O)n1-c1ccc(OC)cc1	7%	-5%	-7%	.	-1%
O=C(NNC(=O)c1ccccc1OCc1ccccc1)c1ccccc1F	-1%	-18%	-46%	-3%	.
Cc1ccc(NC(=O)N2CCN3CCCCC3C2)cc1C (stereo not drawn)	2%	-2%	-16%	.	0%
CC1=CC(C)(C)Nc2ccc(OC(=O)CN3C(=O)c4cccc5cccc(c45)C3=O)cc21	2.9µM*	2.6µM*	15%	-5%	8%
CC(=O)N1CCN(C(=O)c2cccc(S(=O)(=O)N3CCN(c4ccc(F)cc4)CC3)c2)CC1	-27%	-14%	.	2%	.
Cc1cc(C)n(-c2ccc(NC(=O)C3CCN(Cc4cnc(C)s4)CC3)cc2)n1	-20%	?	7%	-2%	3%[56.1 µM]
Cc1nnc2sc(-c3ccc(NC(=O)c4ccc(-c5ccc(Cl)cc5Cl)o4)cc3)nn12	16µM*	?	.	-1%	.
Cc1ccc(C)c(NC(=O)CN2C(=O)C3(SCC(=O)N3c3ccc(C)c(C)c3)c3ccccc32)c1 (stereo not drawn)	?	18µM*	14%	.	3%
COc1cc(OC)c2c(-c3ccccc3)cc(=O)oc2c1C(CCN1CCCCC1)c1ccc2c(c1)OCO2 (stereo not drawn)	9.2µM*	7.3µM*	24%	?	19%
Cc1cc(CN(C)C(=O)c2cc(COc3ccc(F)cc3Cl)on2)n[nH]1	7%	?	-60%	.	-1%
Cc1ccc(Nc2c([N+](=O)[O-])c(=O)oc3ccccc23)cc1	?	12µM*	24%	.	6%
Cc1ccc(C(C)C)c(OCCn2ccnc2C)c1	16µM*	23µM*	-2%	1%	.
